# Reference: PubChem BioAssay AID449762 (Southern Research Specialized Biocontainment Screening …, 2010)
# The whole screen tested about 330,000 compounds, of which about 1,900 (0.58%) were called active. Inconclusive results (about 4%) are left out. Cut-off read from the data, not from the text of the source: inconclusive = inhibition above about 70% without an active follow-up result; inactive = below that. Not all results are given here. Results with a measured potency or affinity are listed apart.
# Experiment: M. tuberculosis growth inhibition, HTS (AID 449762);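 note: bacterial growth assessed after seven days of incubation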
# Details: M. tuberculosis H37Rv growth inhibition, 7H9 media; at 25 µM; active compounds read high
row,SMILES,inhibition
1,CCOC(=O)C1CCCN(CC(O)COc2cccc(C)c2)C1 (stereo unspecified),-3.72% (inactive)
2,COc1ccccc1C(=O)N/C(=C\c1ccccc1)C(=O)NC(Cc1ccccc1)C(=O)O (stereo unspecified),-6.9% (inactive)
3,Cc1ccc(NC(=O)CSCC(=O)N=c2sccn2C)cc1,-9.96% (inactive)
4,Cc1nc2c(c(=O)c3ccccc3n2C)c(=O)n1C1CCCCCC1,-2.45% (inactive)
5,CCc1nc2c(c(=O)c3ccccc3n2C)c(=O)n1C1CCCCCC1,6.04% (inactive)
6,COc1ccc(OC)c(S(=O)(=O)N2CCCCC2C(=O)O)c1 (stereo unspecified),-12.8% (inactive)
7,COc1ccccc1N1CCN(CCCCOc2c(OC)cccc2OC)CC1,4.13% (inactive)
8,COc1ccccc1OCCCCN1CCN(c2ccccc2OC)CC1,-3.03% (inactive)
9,CN(C)c1cccc2c1c(NC(=O)c1ccc(F)cc1)nn2C,-5.17% (inactive)
10,Cc1nc2c(c(=O)[nH]1)C(c1ccc([N+](=O)[O-])cc1)c1c(c3ccccc3oc1=O)O2 (stereo unspecified),4.87% (inactive)
11,O=S(=O)(NC1CC(NS(=O)(=O)OCC(Cl)(Cl)Cl)C2CCCCC12)OCC(Cl)(Cl)Cl (stereo unspecified),4.68% (inactive)
12,CCC1Oc2ccc(C)cc2N(CC(=O)N2CCCC2)C1=O (stereo unspecified),9.77% (inactive)
13,COC1=Cc2c(ccc3ccc(=O)oc23)OC1(C)C,1.79% (inactive)
14,CC1(C)Oc2ccc3ccc(=O)oc3c2/C(=C/O)C1=O,2.64% (inactive)
15,O=C(OCc1nnc(-c2ccc(Cl)cc2)o1)C12CC3CC(CC(O)(C3)C1)C2,7.22% (inactive)
16,CCOC(=O)c1cc(C(=O)NC(C)c2ccccc2)c(C)[nH]c1=O (stereo unspecified),-4.64% (inactive)
17,CCOC(=O)c1nnc(-c2ccccc2)nc1Sc1c(Cl)cccc1Cl,4.17% (inactive)
18,CCOC(=O)c1nnc(-c2ccc(C)cc2)nc1Sc1ccccc1Cl,13.5% (inactive)
19,CCOC(=O)c1c(NCc2ccccc2)n[nH]c1C,-5.08% (inactive)
20,CCOC(=O)c1nnc(-c2ccccc2)nc1NC,-30.8% (inactive)
21,O=C(CCN1C(=O)/C(=C\c2ccccc2Cl)SC1=S)Nc1cccnc1,2.83% (inactive)
22,CC(=O)C1C2c3ccccc3OC1(C)N=c1s/c(=C/c3cn(C)nc3C)c(=O)n12 (stereo unspecified),1.62% (inactive)
23,COC(=O)C1C2c3ccccc3OC1(C)N=c1s/c(=C/c3cn(C)nc3C)c(=O)n12 (stereo unspecified),-3.81% (inactive)
24,COc1ccc(-c2cc3ccccc3oc2=O)cc1NC(=O)c1cccnc1,4.8% (inactive)
25,COc1ccc(-c2cc3ccccc3oc2=O)cc1NC(=O)c1ccc(Br)o1,-2.95% (inactive)
26,Cn1c(-c2nonc2N)nc2ccccc21,0.49% (inactive)
